Measured values taken from PubChem BioAssay (NCATS).
A number with no mark means an inactive call. Results filed as inconclusive are left out. The source made the active and inactive calls. Calls come from the whole dose curve; as a rule, active = well fitted curve in the direction sought with a large enough effect; inconclusive = small, poorly fitted or top-dose-only effect, or another doubt; inactive = no such curve, though single readings can be large; an effect the other way counts as inactive or inconclusive.

Experiments:
[1] = qHTS assay for measurement of the activity of small molecule inhibitors on Zika virus induced Caspase-3 activity in human iPSC derived neural progenitor cells (hNPCs) (AID 1224857); note: nearly all actives have a fitted effect of over 65% in size; note: potency is the fitted concentration of half-maximal effect
Outline: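 Quantitative HTS format: human iPSC neural progenitors, 1 h compound pretreatment, ZIKV 2 FFU/cell for 6 h at 37 C. Percent inhibition derived from luminescent caspase-3/7 signal between uninfected and infected controls.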

[2] = qHTS assay for measurement of the activity of small molecule inhibitors on Zika virus induced Caspase-3 activity in human astrocytoma cells (AID 1224859)
Outline: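 Readout is luminescence from Caspase-Glo 3/7 added after a 6 h ZIKV infection (2 FFU/cell) of compound-pretreated (1 h) SNB-19 cells; data expressed as % inhibition versus uninfected and infected wells.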

[3] = qHTS Screen of the MIPE 4.0 Collection Against Ewings Sarcoma (TC71) (AID 1259253); note: nearly all actives have a fitted effect of over 40% in size; note: potency is the fitted concentration of half-maximal effect
Outline: (§1)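 Measured: ATP luminescence (CellTiter-Glo) 10 min after reagent addition, following 48 h drug treatment. Relative luciferase units converted to percent activity, with no-cell wells as full and DMSO wells as zero inhibition.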

[4] = qHTS Screen of the MIPE 4.0 Collection Against Ewings Sarcoma (EW8) (AID 1259255); note: nearly all actives have a fitted effect of over 35% in size; note: potency is the fitted concentration of half-maximal effect
Outline: as §1

[5] = qHTS Screen of the MIPE 4.0 Collection Against Ewings Sarcoma (TC32) (AID 1259256); note: nearly all actives have a fitted effect of over 45% in size; note: potency is the fitted concentration of half-maximal effect
Outline: as §1

[6] = qHTS Screen of the MIPE 4.0 Collection Against Ewings Sarcoma (RDES) (AID 1259252); note: nearly all actives have a fitted effect of over 35% in size; note: potency is the fitted concentration of half-maximal effect
Outline: as §1

[7] = Identifying Small Molecule Inhibitors of Pancreatic Cancer Stem Cells (SN12C, Adherent) (AID 1259358);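 note: cell survival measured after 48 h of compound exposure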; note: potency is the fitted concentration of half-maximal effect
Outline: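 After a 4 h attachment period, compounds were pinned into wells and cultures held 48 h under standard incubator conditions. Viability was then measured as CellTiter-Glo luminescence following 10 min at room temperature.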

[8] = Identifying Small Molecule Inhibitors of Pancreatic Cancer Stem Cells (A2780, Spheroid) (AID 1259357); settings: Potency: A2780 spheroid viability; note: potency is the fitted concentration of half-maximal effect;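 note: spheroids pre-formed over 14 days in stem cell medium on hydrogel; compound exposure lasted 48 h before the ATP luminescence read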
Outline: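 Spheroids grown 14 days in stem cell media on nonadherent hydrogel before screening; cells attached 4 h, then compound exposure 48 h at 37C, 5% CO2. CellTiter-Glo luminescence normalized to DMSO (no inhibition) and no-cell wells (full inhibition).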

[9] = qHTS assay to identify small molecule inhibitors of chordoma cells - UCH-2 (AID 1259356); note: series mostly up to about 46 µM
[10] = qHTS assay to identify small molecule inhibitors of chordoma cells - UCH-1 (AID 1259355); note: nearly all actives have a fitted effect of over 55% in size
Outline: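 Luminescent ATP read-out (CellTiter-Glo, 30min at room temperature) measured viability of UCH-1 cells exposed for 48hr to test drugs at 15 concentrations, co-dosed with a five-agent combination of auranofin, camptothecin, doxorubicin, rubitecan and topotecan.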

SMILES | Potency [1] | Potency [2] | Potency [3] | Potency [4] | Potency [5] | Potency [6] | Potency [7] | Potency [8] | outcome [9] | Potency [10]
OCCCNc1cc(-c2ccnc(Nc3cccc(Cl)c3)n2)ccn1 | inactive | inactive | 118 nM (active) | 148 nM (active) | 166 nM (active) |  |  |  |  | 
CNC(=O)c1nn(C)c2c1C(C)(C)Cc1cnc(Nc3ccc(N4CCN(C)CC4)cc3)nc1-2 | inactive |  | 1870 nM (active) | 2960 nM (active) | 2350 nM (active) | 1660 nM (active) |  |  |  | 
CN(C)Cc1c(C(=O)NCCOc2ccc(C(=O)NO)cc2)oc2ccccc12 | inactive | inactive | 935 nM (active) | 1050 nM (active) | 833 nM (active) |  |  |  |  | 
CC(C)[C@H](C(=O)Nc1ccc(C(=O)NO)cc1)c1ccccc1 | inactive | inactive | 662 nM (active) | 526 nM (active) | 526 nM (active) |  | 3720 nM (active) |  |  | 
CN(c1ncccc1CNc1nc(Nc2ccc3c(c2)CC(=O)N3)ncc1C(F)(F)F)S(C)(=O)=O | inactive | inactive |  | 8330 nM (active) | 10500 nM (active) |  |  | 5260 nM (active) |  | 
CC(C)(O)CCc1ccc(OCc2cc(-c3cccc(OC(F)F)c3)c3ncccc3c2)cc1 | inactive | inactive | inactive | inactive | inactive |  | inactive |  |  | 
C[C@@H]1COC(Nc2ccc3ncnc(Nc4ccc(OCc5nccs5)c(Cl)c4)c3c2)=N1 | inactive | inactive | 3720 nM (active) | 20900 nM (active) | 10500 nM (active) |  |  |  |  | 
CNC(=O)c1c(F)cccc1Nc1nc(Nc2cc3c(cc2OC)CCN3C(=O)CN(C)C)nc2[nH]ccc12 | inactive | inactive |  | 7430 nM (active) | 1320 nM (active) |  |  |  |  | 
C1Cc2[nH]nc(-c3nn[nH]n3)c2C1 | inactive | inactive | inactive | inactive | inactive |  | inactive |  |  | 
COc1cccc(-c2ccc(NC(=O)C3=C(C(=O)O)CCC3)c(F)c2)c1 | 2640 nM (active) |  | 11800 nM (active) | 9350 nM (active) | 16600 nM (active) | 14800 nM (active) |  |  |  | 
Nc1nc(NCCNc2ncc(-n3ccnc3)c(-c3ccc(Cl)cc3Cl)n2)ccc1[N+](=O)[O-] | inactive | inactive |  | inactive | 9350 nM (active) |  |  |  |  | 
COC(=O)[C@]12CCC(C)(C)C[C@@H]1[C@@H]1C(=O)C=C3[C@@]4(C)C=C(C#N)C(=O)C(C)(C)[C@@H]4CC[C@@]3(C)[C@]1(C)CC2 | inactive | inactive | 264 nM (active) | 296 nM (active) | 118 nM (active) |  | 2640 nM (active) | 1320 nM (active) |  | 
CC(NCc1ccc2c(c1)nc(NC(=O)c1ccc(-c3cn[nH]c3)s1)n2CC(C)(C)O)C(C)(C)C (stereo not drawn) | inactive |  | 332 nM (active) | 469 nM (active) | 372 nM (active) | 469 nM (active) | 296 nM (active) |  |  | 
O=c1[nH]nc(Sc2ncc([N+](=O)[O-])s2)n1-c1ccc2c(c1)OCCO2 |  | inactive | 6620 nM (active) | 2960 nM (active) | 2960 nM (active) | 7430 nM (active) |  |  |  | 
CS(=O)(=O)c1ccc(-c2cnc(N)c(C(=O)Nc3ccccc3)n2)cc1 |  | inactive | 10500 nM (active) | 13200 nM (active) |  | inactive |  |  |  | 
CC(C)Nc1cc(C(F)(F)F)cc2nc(NC(=O)c3cccnc3)nn12 |  | inactive | 13200 nM (active) | inactive | inactive | 11800 nM (active) |  |  |  | 
CC(=O)Nc1nc(C)c(-c2ccc(Cl)c(S(=O)(=O)NCCO)c2)s1 |  | inactive | 14800 nM (active) | 16600 nM (active) | 10500 nM (active) | 5900 nM (active) |  |  |  | 
CCCNC(=O)Nc1ccc(Oc2ncnc3cc(OC)c(OC)cc23)cc1Cl | inactive |  |  | inactive | inactive |  |  |  |  | 
NC(=O)c1c(OCc2c(F)cc(Br)cc2F)nsc1NC(=O)NCCCCN1CCCC1 | inactive |  | 18700 nM (active) | 9350 nM (active) | 14800 nM (active) | 16600 nM (active) | 5260 nM (active) |  |  | 
COc1ccc2c(c1)CC[C@@H](CN(C)CC(=O)O)[C@H]2c1ccccc1 | inactive |  | 3720 nM (active) | 2350 nM (active) | 2350 nM (active) | 2350 nM (active) | inactive |  |  | 
Nc1nc(Nc2ccc(S(N)(=O)=O)cc2)nn1C(=O)c1c(F)cccc1F | inactive |  | 5260 nM (active) | 8330 nM (active) | 7430 nM (active) | 8330 nM (active) |  | 4180 nM (active) |  | 
CN[C@H]1CCc2cc(OC)c(OC)c(OC)c2-c2ccc(OC)c(=O)cc21 | inactive |  | 3.3 nM (active) | 1.9 nM (active) | inactive | 2.1 nM (active) |  |  | inactive | 
C[C@H]1C[C@@H]2[C@@H]([C@@H](O)C[C@@]3(C)[C@H]2CC[C@]3(O)C(=O)CO)[C@@]2(C)C=CC(=O)C=C12 | inactive |  | inactive | inactive | inactive | inactive |  |  | inactive | 

SMILES | Potency [1] | Potency [2] | Potency [3] | Potency [4] | Potency [5] | Potency [6] | Potency [7] | Potency [8] | outcome [9] | Potency [10]
C=C1C(=CC=C2CCCC3(C)[C@@H]([C@H](C)C=CC=CC(O)(CC)CC)CC[C@@H]23)C[C@@H](O)C[C@@H]1O (stereo partly drawn) | inactive |  | 18700 nM (active) | 23500 nM (active) | 20900 nM (active) |  |  |  |  | 
Nc1ccc(S(=O)(=O)Nc2ncccn2)cc1 | inactive |  | inactive | inactive | inactive | inactive |  |  | inactive | inactive
COc1ccc(-n2nc(C(N)=O)c3c2C(=O)N(c2ccc(N4CCCCC4=O)cc2)CC3)cc1 |  | inactive | inactive | inactive |  | inactive |  |  |  | 
COc1ccc(CC2SC(=O)NC2=O)cc1C(=O)NCc1ccc(C(F)(F)F)cc1 (stereo not drawn) | inactive |  | inactive | inactive | inactive | inactive | inactive |  |  | 
COc1cc2nccc(Oc3ccc(NC(=O)C4(C(=O)Nc5ccc(F)cc5)CC4)cc3)c2cc1OC | inactive |  | 2350 nM (active) | 1050 nM (active) | 1660 nM (active) |  |  |  |  | 
Cc1cc(Nc2cc(CN3CCOCC3)c3nc(C)c(Cc4ccc(Cl)cc4F)n3n2)n[nH]1 | inactive |  | 14800 nM (active) | 3320 nM (active) | 3720 nM (active) | 16600 nM (active) |  |  |  | 
CN(C)CC=CC(=O)Nc1cc2c(Nc3ccc(F)c(Cl)c3)ncnc2cc1O[C@H]1CCOC1 | inactive |  |  | 20900 nM (active) | 16600 nM (active) | 18700 nM (active) |  |  |  | 
COC(=O)C1=C(C)NC(C)=C(C(=O)OCCN2CCN(C(c3ccccc3)c3ccccc3)CC2)C1c1cccc([N+](=O)[O-])c1 (stereo not drawn) | inactive |  | inactive | inactive |  |  |  |  | inactive | 
Nc1ccccc1NC(=O)c1ccc(CNC(=O)OCc2cccnc2)cc1 | inactive |  |  | 2350 nM (active) | 1660 nM (active) | 9350 nM (active) | inactive |  |  | 
CCC1=C[C@@H]2CN(C1)Cc1c([nH]c3ccccc13)[C@@](C(=O)OC)(c1cc3c(cc1OC)N(C)[C@@H]1[C@@](O)(C(=O)OC)[C@H](OC(C)=O)[C@]4(CC)C=CCN5CC[C@]31[C@@H]54)C2 | inactive |  | 166 nM (active) | 6.6 nM (active) | inactive | 14.8 nM (active) |  |  | inactive | 
Cc1c(C)n(Cc2ccc(-c3ccccc3C(=O)O)cc2)c2ccc(C(=O)N[C@@H](C)c3ccc([N+](=O)[O-])cc3)cc12 | inactive |  | inactive | inactive | inactive | inactive |  |  |  | 
CC(C)c1nn(-c2c(Cl)cccc2Cl)c2nc(Cc3ccc(OCCO)cc3)[nH]c(=O)c12 | inactive |  | 132 nM (active) | 148 nM (active) | 105 nM (active) | 187 nM (active) |  |  |  | 
O=C(C=Cc1cccc(S(=O)(=O)Nc2ccccc2)c1)NO | inactive |  | 2700 nM (active) | 1520 nM (active) |  |  | 20900 nM (active) |  |  | 
Cc1cc(Nc2nc(N[C@@H](C)c3ccc(F)cc3)c(C#N)cc2F)n[nH]1 | inactive |  | 13200 nM (active) | 1050 nM (active) | 1320 nM (active) | 1660 nM (active) |  |  |  | 
COc1cccc(Nc2c(C(N)=O)cnc3c(C)cc(S(=O)(=O)c4cccc(C(=O)N(C)C)c4)cc23)c1 | inactive |  | inactive | inactive | inactive | inactive |  |  |  | 
Cc1cc(C(=O)N2CCN(c3cccc(Cl)c3)CC2)n(-c2ccccc2)n1 | inactive |  | 6620 nM (active) | 1180 nM (active) | inactive | 743 nM (active) |  |  |  | 
C=CC(=O)N1CCC[C@@H](n2nc(-c3ccc(Oc4ccccc4)cc3)c3c(N)ncnc32)C1 | inactive |  | 29600 nM (active) | 23500 nM (active) | 18700 nM (active) | 20900 nM (active) |  | inactive |  | 
CC(C)(O)c1cc2nc(-c3cnc(N)nc3)nc(N3CCOCC3)c2s1 | inactive |  | 132 nM (active) | 148 nM (active) | 66.2 nM (active) | 59 nM (active) |  |  |  | 
O=C(CCCCCCNC(=O)c1cnc(N(c2ccccc2)c2ccccc2)nc1)NO | inactive |  | 5900 nM (active) | 4180 nM (active) | 5260 nM (active) | 5900 nM (active) |  |  |  | 
NC(=O)Nc1cc(-c2cccc(F)c2)sc1C(=O)N[C@H]1CCCNC1 | inactive |  | 93.5 nM (active) | 166 nM (active) | 83.3 nM (active) |  | 8330 nM (active) | 18700 nM (active) |  | 
C=CC(=O)Nc1cc2c(Nc3ccc(F)c(Cl)c3)ncnc2cc1C#CC(C)(C)N1CCN(C)CC1 | inactive |  | 2640 nM (active) | 2350 nM (active) | 1320 nM (active) | 1870 nM (active) | 13200 nM (active) | 16600 nM (active) |  | 
C=CCn1c(=O)c2cnc(Nc3ccc(N4CCN(C)CC4)cc3)nc2n1-c1cccc(C(C)(C)O)n1 | inactive |  | 332 nM (active) | 83.3 nM (active) | 372 nM (active) | 264 nM (active) |  |  |  | 
